Sampled rows, rich in hits. Any-hit rate of the full collection: about 5.7%.
HT1080 IDH1KD tx: HT-1080 IDH1 knockdown cell toxicity (counter line) | HT-1080 IDH1 knockdown viability, ATP luminescence, 48 h | Potency, µM (titrated, usually from 46.1 µM), usual class: cytotoxic | hit rate 2% among 360,000 | AID 686971
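HT-1080-IDH1KD cells (IDH1 knocked down), 750/well in RPMI with 5% FBS, treated with compound 48 h at 37 degrees C. Viability by CellTiter-Glo luminescence, normalised to DMSO and no-cell wells; concentration-response curves classed.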
HT1080-NT tox: kills 2HG-producing HT-1080-NT fibrosarcoma cells; HT-1080-NT fibrosarcoma viability, CellTiter-Glo ATP luminescence, 48 h; Potency, µM (doses to about 46.1 µM), hits mostly cytotoxic; hit rate 1.6% among 360,000;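 further: NT is the 2HG producing partner of a matched IDH1 knockdown line; nearly all actives have a fitted effect of over 55% in size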
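Fibrosarcoma NT cells, 750 per well in 5% FBS RPMI, were exposed to compound for 48 hours. Viability: CellTiter-Glo luminescence.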
KB-3-1 tox: KB-3-1 parental cell cytotoxicity; Potency, µM (top dose mostly 46.1 µM), actives largely listed as cytotoxic; AID 1347075; hit rate 1.4% among 400,000; KB-3-1 viability, CellTiter-Glo ATP luminescence, 72 h; further: nearly all actives have a fitted effect of over 60% in size
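Screening of KB-3-1 cells (DMEM, 10% FBS, phenol-red free) ran from lowest to highest compound concentration; after 72 h at 37 °C viability was read luminescently and curves fitted.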
KB-V1 cytotox: KB-V1 MDR subline cytotoxicity; KB-V1 MDR cells viability, CellTiter-Glo, 72 h; Potency, µM (doses to about 46.1 µM), hits mostly cytotoxic; hit rate 3.4% among 400,000; AID 1347076; further: nearly all actives have a fitted effect of over 60% in size
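Cytotoxicity toward P-gp-expressing KB-V1 cells was determined as loss of CellTiter-Glo luminescence after 72 h at 37 degrees C. Compounds were tested in quantitative HTS format across a concentration range, with curves fitted to normalized data.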
Numbers stand for hits; n = inactive; u = inconclusive; x = not tested or not shown. The call rests on the fitted dose curve; in most records, active means well fitted curve in the direction sought with a large enough effect; inconclusive means small, poorly fitted or top-dose-only effect, or another doubt; inactive means no such curve, though single readings can be large; an effect the other way counts as inactive or inconclusive.

SMILES | HT1080 IDH1KD tx | HT1080-NT tox | KB-3-1 tox | KB-V1 cytotox
Nc1ccc(-c2cc3ccccc3oc2=O)cc1 | n | n | n | n
N#Cc1c(N)n(C2OC(CO)C(O)C2O)c2ncnc(N)c12 (stereo not drawn) | 0.52µM | 1.3µM | 0.23µM | 0.21µM
O=C(CCc1nc2ccccc2c(=O)[nH]1)Nc1ccc(N2CCCCC2)cc1 | n | n | n | n
O=C1C(Cl)=C(Nc2ccc3cn[nH]c3c2)C(=O)c2ccccc21 | 2.59µM | u | u | u
CC[n+]1c(/C=C2\C=C(C)CC(C)(C)C2)sc2ccccc21 | u | u | n | n
Cc1ccc2nc(SCC(=O)N3CCC(C)CC3)nc(=O)n2c1 | n | n | n | 18µM
Cn1c(=O)c2c(nc(NCc3ccco3)n2C/C=C/c2ccccc2)n(C)c1=O | n | n | n | 3.3µM
CCn1cc(C(=O)NCc2ccncc2)c(=O)c2cc(F)c(N3CCN(C(=O)c4ccco4)CC3)cc21 | n | n | n | n
COC(=O)c1ccc(NC(=O)c2nn(C)c3c2CS(=O)(=O)c2ccccc2-3)cc1 | x | x | n | n
Cc1cc(C)n2nc(SCC(=O)Nc3ccc(F)cc3[N+](=O)[O-])nc2n1 | n | n | n | 20.6µM
O=c1c2sc3ccccc3c2n(Cc2ccc(F)cc2)c(=O)n1Cc1ccccc1 | x | x | n | n
c1ccc(COCCN2CCN(CCOCc3ccccc3)CC2)cc1 | n | n | n | 23µM
Cc1ccc2nc(SC(C)C(=O)NC3CCCc4ccccc43)[nH]c2c1 (stereo not drawn) | n | n | n | 21µM
O=[N+]([O-])c1cccc(NC2=NCCC2)c1 | u | n | 13µM | n
O=C(/C=C/c1cccnc1)/C=C/c1cccnc1 | 3.26µM | 4.11µM | 2.59µM | n
N#Cc1c(-n2ncnc2-c2ccc(F)cc2)sc2c1CCCCC2 | x | x | n | n
CSc1ccc(-c2nc3ncccn3c2Nc2ccc(C)c(C)c2)cc1 | x | x | n | n
COc1ccc(CN(Cc2ccccc2)C(=O)c2ccncc2)cc1COc1ccc(NC(C)=O)cc1 | n | n | x | x
CCOc1cc(S(=O)(=O)NCc2ccc(OC)cc2)c(OCC)cc1-n1cnnn1 | 8.91µM | 12.6µM | n | 5.17µM
COc1ccc(C2SCCN2C(=S)Nc2ccc(Cl)cc2)cc1 (stereo not drawn) | n | n | u | 23µM
O=C(Nc1ccc(OCC(F)(F)C(F)F)c(C(F)(F)F)c1)c1ccccc1O | 13µM | 16µM | u | u
O=C(N/N=C/c1ccccc1O)C1CC(=O)N(c2ccc(Cl)cc2)C1 (stereo not drawn) | 3.26µM | u | u | n
O=C(NCCN1CCOCC1)c1cc(Sc2ccc(F)cc2F)nc2ccccc12 | n | n | n | n
COc1ccc(-c2cc(C)no2)cc1S(=O)(=O)N(C)c1ccc(C)cc1 | u | u | u | 8.2µM
COc1cccc(NC(=O)c2nnn(Cc3cccc(C(F)(F)F)c3)c2N)c1 | x | x | n | n
SMILES | HT1080 IDH1KD tx | HT1080-NT tox | KB-3-1 tox | KB-V1 cytotox
COc1ccc(Oc2nc(-c3ccccc3)ncc2C(=O)O)cc1 | n | n | n | n
N#Cc1ccsc1NC(=O)CN1CCN(S(=O)(=O)c2ccc3ccccc3c2)CC1 | n | n | n | 6.5µM
COc1ccccc1NC(=O)C1CCN(S(=O)(=O)c2ccc3[nH]c4c(c3c2)CCCCC4)CC1 | x | x | n | n
Cc1onc(-c2c(F)cccc2Cl)c1C(=O)NC(=S)NC1CCS(=O)(=O)C1 (stereo not drawn) | n | n | n | 23µM
Cc1nnc(SCC(=O)N2CCC(c3noc4ccc(F)cc34)CC2)s1 | n | n | n | u
FC(F)(F)c1nc(N2CCCC2)ncc1-c1nnnn1-c1ccccc1 | n | n | u | 2.9µM
CNc1nc2c(c(=O)[nH]c(=O)n2C)n1CCCc1ccccc1 | n | n | n | n
Cc1cccc(Cn2c(=O)n(Cc3ccccc3)c(=O)c3c2c2cc(C)ccc2n3C)c1 | x | x | n | n
CN(C)CCNC(=O)C(=O)Nc1ccc2c(c1)N(S(=O)(=O)c1cccs1)CCC2 | u | n | 6.51µM | u
Cc1noc(C)c1C(=O)Nc1nc(-c2ccc(F)c(F)c2)cs1 | n | n | n | 20.6µM
Cc1ccc2nc(SCC(=O)c3cc(C)n(C)c3C)[nH]c2c1 | n | n | n | n
CCCCOc1ccccc1Cn1c(=O)sc2ccccc21 | x | x | n | n
CCOc1ccc(N(CC(=O)Nc2ccccc2OC)S(=O)(=O)c2ccccc2)cc1 | 1.6µM | 2.1µM | 4.6µM | 1µM
COc1ccc(C2c3c(n(C)c4ccccc34)C(=O)N2CC(=O)Nc2ccccc2Cl)cc1 (stereo not drawn) | x | x | n | n
O=C(Cn1cccc1C(=O)c1ccccc1)NCc1ccccc1 | n | n | n | 23µM
O=C(Nc1cnn(Cc2ccc(F)cc2)c1)C(c1ccccc1)c1ccccc1 | u | u | u | 5.2µM
O=C(Nc1ccc(N2CCN(c3ccc(F)cc3)CC2)c(C(=O)O)c1)c1ccccc1F | x | x | n | n
O=C(CCNS(=O)(=O)c1ccc2c(c1)CCN2C(=O)C1CC1)N1CCN(c2ccc(F)cc2)CC1 | x | x | n | n
C=CCSc1nc2ccccc2n1C(=O)/C=C/c1ccc(OC)c(OC)c1 | 2.51µM | u | u | n
NC(Cc1ccc(F)cc1)c1csc(NC(=O)NC(c2ccccc2)c2ccccc2)n1 (stereo not drawn) | 16.4µM | 18.4µM | u | u
CC(=O)c1ccc(N2CCN(C(=O)Nc3cn(CC(C)C)c(=O)c4ccccc34)CC2)cc1 | x | x | n | n
Cc1ccc(-c2cccc(C3CC=CC4C3C(=O)N(Cc3ccccc3)C4c3cc(C)ccc3F)c2)cc1 (stereo not drawn) | n | n | 21µM | n
CCN1/C(=C/c2ccc3cc(C)cc(C)c3[n+]2CC)Sc2cc(C)ccc21 | u | 7.3µM | n | n
CCOc1ccccc1CN1C(=O)c2ccccc2C1C(=O)NC1CCCCCC1 (stereo not drawn) | x | x | u | n
CC(C)(C)CC(=O)N1CCN(Cc2ccc3c(c2)OCO3)CC1 | n | n | n | n
SMILES | HT1080 IDH1KD tx | HT1080-NT tox | KB-3-1 tox | KB-V1 cytotox
CCc1ccc(C2c3c(oc4ccc(F)cc4c3=O)C(=O)N2c2nc(C)c(C(=O)OC)s2)cc1 (stereo not drawn) | x | x | n | n
Cc1ccc(C(=O)Nc2ncc(Cc3ccccc3)s2)o1 | x | x | 3.55µM | n
COc1ccc2oc(C)c(C(=O)c3ccc([N+](=O)[O-])cc3)c2c1 | n | n | u | 14.6µM
O=C1c2ccccc2C(=O)c2c1cccc2N(CCO)CCO | n | u | n | n
CCCN(CCC)CCCNC(=O)c1ccc2c(c1)N(CC)C(=O)c1ccccc1S2=O (stereo not drawn) | n | n | u | n
COc1ccc(-c2nc(C)c(CCNC(=O)c3ccc(F)c(F)c3)s2)cc1 | x | x | n | u
Cc1c(C)c2cc3c(c(C)c2oc1=O)OCN(CCc1ccccc1)C3 | x | x | n | u
COc1ccc(OC)c(NC(=O)CSc2c3c(nc4ccccc24)CCCC3)c1 | x | x | n | n
Cn1c(-c2cccc(OCc3ccccc3)c2)nc2c1c(=O)[nH]c(=O)n2Cc1ccccc1 | n | n | 15µM | u
COc1ccccc1C1CC(c2ccc(Br)cc2)=NN1C(=O)c1cccnc1 (stereo not drawn) | 14.6µM | u | u | u
COc1ccc(C(=O)CC(Nc2ccc([N+](=O)[O-])cc2)c2ccc(Cl)cc2)cc1 (stereo not drawn) | 10µM | u | n | 6.5µM
O=C(Nc1ccccc1OC(=O)c1ccccc1)c1ccccc1 | 14.6µM | u | u | n
